# Laboratory results from ChEMBL document CHEMBL3988442, “University of Dundee, Small-Polar-MMV Screening Library” (2021).
# For some assays here: Results with a measured potency or affinity are listed apart.
# What was measured:
# Design in all cases: scale not given: direction of the effect not stated beside the values
# [1] = molecular target: Protein translocase subunit SecA (Escherichia coli (strain K12)) (UniProt P10408); test: Assay to Identify E. coli SecA ATPase Inhibitors; format: functional; settings: 30 µM
# Chain of Protein translocase subunit SecA (Escherichia coli (strain K12)) (P10408 whole entry): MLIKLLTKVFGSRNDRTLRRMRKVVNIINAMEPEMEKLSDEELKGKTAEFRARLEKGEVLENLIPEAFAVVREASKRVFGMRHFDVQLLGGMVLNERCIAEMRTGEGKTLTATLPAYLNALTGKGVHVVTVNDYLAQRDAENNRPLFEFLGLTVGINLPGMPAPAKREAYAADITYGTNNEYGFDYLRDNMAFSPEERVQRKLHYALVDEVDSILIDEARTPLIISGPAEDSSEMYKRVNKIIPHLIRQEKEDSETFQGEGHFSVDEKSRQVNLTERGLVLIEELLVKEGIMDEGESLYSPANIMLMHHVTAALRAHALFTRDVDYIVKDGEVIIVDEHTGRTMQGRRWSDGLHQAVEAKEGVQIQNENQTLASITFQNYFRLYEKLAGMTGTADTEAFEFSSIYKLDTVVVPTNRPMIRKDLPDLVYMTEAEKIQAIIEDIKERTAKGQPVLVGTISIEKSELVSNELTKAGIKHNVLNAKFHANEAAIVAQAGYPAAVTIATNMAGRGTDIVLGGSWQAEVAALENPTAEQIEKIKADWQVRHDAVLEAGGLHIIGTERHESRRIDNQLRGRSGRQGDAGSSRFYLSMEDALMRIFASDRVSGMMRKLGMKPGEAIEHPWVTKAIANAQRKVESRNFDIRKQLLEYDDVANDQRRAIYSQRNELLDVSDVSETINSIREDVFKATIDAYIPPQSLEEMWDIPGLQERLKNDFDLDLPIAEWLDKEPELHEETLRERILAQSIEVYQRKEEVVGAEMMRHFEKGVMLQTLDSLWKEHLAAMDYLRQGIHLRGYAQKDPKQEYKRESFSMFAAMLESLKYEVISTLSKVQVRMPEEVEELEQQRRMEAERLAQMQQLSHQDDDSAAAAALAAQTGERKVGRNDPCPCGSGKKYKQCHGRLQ
# [2] = molecular target: T1, Ubiquitin-activating enzyme e1, putative (Leishmania donovani (strain BPK282A1)) (UniProt E9BSI1); test: Leishmania donovani Ubiquitin Activating Enzyme (LdE1); format: functional; settings: 30 µM
# T1 sequence (whole entry): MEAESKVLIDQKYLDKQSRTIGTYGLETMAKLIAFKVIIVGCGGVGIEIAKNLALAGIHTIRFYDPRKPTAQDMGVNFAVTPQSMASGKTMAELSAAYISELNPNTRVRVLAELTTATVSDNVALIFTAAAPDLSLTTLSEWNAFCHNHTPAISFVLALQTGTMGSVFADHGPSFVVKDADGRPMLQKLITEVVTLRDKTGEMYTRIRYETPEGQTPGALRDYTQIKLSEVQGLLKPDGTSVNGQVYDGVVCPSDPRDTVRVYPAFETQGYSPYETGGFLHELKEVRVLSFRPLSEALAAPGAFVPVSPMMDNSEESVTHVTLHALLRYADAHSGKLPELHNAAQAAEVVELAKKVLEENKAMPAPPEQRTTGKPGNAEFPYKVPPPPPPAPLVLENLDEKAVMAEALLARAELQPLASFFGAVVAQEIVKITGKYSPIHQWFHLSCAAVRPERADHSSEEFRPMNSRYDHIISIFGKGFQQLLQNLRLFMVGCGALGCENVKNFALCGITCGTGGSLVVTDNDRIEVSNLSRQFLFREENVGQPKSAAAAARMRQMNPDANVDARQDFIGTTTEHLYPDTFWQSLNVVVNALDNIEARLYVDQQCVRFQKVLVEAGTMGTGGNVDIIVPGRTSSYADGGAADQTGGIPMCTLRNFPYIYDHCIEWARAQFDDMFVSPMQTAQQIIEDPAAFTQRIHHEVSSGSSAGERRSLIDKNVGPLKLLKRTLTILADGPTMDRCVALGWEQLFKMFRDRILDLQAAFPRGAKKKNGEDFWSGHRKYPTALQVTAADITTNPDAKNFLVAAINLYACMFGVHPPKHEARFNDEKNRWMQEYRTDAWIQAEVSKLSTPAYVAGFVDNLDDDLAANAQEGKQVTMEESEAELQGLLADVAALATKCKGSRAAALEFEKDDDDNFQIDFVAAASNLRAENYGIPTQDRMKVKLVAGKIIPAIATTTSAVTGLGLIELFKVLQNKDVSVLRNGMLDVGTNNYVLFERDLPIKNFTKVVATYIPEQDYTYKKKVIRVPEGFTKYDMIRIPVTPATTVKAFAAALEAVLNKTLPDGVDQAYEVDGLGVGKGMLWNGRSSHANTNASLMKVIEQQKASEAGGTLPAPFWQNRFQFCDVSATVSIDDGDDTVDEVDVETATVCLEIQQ
# [3] = molecular target: AMP-activated protein kinase, AMPK (Homo sapiens) (UniProt P54646+O43741+P54619+Q9UGJ0+Q9Y478+Q13131+Q9UGI9); test: AMP-dependent Kinase enzyme assay. An in vitro enzyme assay that detects ADP turnover that is directly proportional to AMPK activity. This uses naive AMPK that is activated during the assay with MK-8722; format: functional; settings: 30 µM
# [4] = molecular target: Sialic acid-binding Ig-like lectin 9 (Homo sapiens) (UniProt Q9Y336); test: Hs-Siglec9 ALPHAscreen SOP 20170721; settings: 10 µM
# Chain of Sialic acid-binding Ig-like lectin 9 (Homo sapiens) (Q9Y336 whole entry): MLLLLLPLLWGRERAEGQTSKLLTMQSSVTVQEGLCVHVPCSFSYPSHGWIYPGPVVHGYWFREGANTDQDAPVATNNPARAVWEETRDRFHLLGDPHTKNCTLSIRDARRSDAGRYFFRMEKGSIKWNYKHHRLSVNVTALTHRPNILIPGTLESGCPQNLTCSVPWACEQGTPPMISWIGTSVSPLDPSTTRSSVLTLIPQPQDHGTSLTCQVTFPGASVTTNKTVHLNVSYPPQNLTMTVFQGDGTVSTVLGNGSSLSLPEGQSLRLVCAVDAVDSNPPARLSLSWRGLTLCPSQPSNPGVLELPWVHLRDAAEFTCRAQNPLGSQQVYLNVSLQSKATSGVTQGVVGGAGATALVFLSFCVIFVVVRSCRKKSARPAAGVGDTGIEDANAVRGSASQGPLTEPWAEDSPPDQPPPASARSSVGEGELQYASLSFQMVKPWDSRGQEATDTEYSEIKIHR
# [5] = tested on: Trypanosoma cruzi; test: Trypanosoma cruzi phosphomannomutase and mannose-1-phosphate guanylyltransferase assay; format: functional; settings: 10 µM
# [6] = molecular target: T2, Arginase-2, mitochondrial (Homo sapiens) (UniProt P78540); test: in vitro enzyme assay to detect the production of urea directly proportional to the activity of Arginase II; format: functional; settings: 33.3 µM; further: in the data most compounds retested in dose-response had high values
# T2 sequence (whole entry): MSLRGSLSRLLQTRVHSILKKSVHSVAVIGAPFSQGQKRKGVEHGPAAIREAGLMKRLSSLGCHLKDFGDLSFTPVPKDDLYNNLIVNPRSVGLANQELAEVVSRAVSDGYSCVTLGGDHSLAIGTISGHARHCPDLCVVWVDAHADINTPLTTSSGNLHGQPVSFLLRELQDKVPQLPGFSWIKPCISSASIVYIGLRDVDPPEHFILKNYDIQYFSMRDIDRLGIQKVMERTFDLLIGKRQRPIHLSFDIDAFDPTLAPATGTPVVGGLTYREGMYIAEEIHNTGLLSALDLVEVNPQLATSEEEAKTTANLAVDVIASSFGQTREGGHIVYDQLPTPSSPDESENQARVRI
# [7] = molecular target: T3, Proteasome subunit beta (Trypanosoma cruzi) (UniProt O96673); test: Trypanosoma cruzi proteasome chymotrypsin-like activity (TcProtChymo) assay.; further: in the data most compounds retested in dose-response had high values; format: functional; settings: 9.37 µM
# T3 sequence (whole entry): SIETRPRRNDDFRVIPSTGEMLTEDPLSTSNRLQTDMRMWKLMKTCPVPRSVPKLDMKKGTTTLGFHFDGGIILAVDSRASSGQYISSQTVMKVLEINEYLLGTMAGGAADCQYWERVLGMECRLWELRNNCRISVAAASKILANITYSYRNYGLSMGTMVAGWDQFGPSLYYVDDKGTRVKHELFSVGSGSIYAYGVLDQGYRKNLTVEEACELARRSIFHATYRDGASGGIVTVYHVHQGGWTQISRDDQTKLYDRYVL
# [8] = species on record: Homo sapiens; test: To identify inhibition of the IFN signalling (Jak-Stat) pathway via expression of an eGFP reporter gene under the control of an IFN-stimulated response element (ISRE) containing MxA promoter.; format: functional; settings: 30 µM
# [9] = molecular target: T4, Tyrosyl-tRNA synthetase, putative (Trypanosoma cruzi (strain CL Brener)) (UniProt Q4DSP6); test: Trypanosoma cruzi tyrosyl tRNA synthetase (TcYRS) _High Tyrosine SOP; format: functional; settings: 30 µM; further: in the data most compounds retested in dose-response had high values
# T4 sequence (whole entry): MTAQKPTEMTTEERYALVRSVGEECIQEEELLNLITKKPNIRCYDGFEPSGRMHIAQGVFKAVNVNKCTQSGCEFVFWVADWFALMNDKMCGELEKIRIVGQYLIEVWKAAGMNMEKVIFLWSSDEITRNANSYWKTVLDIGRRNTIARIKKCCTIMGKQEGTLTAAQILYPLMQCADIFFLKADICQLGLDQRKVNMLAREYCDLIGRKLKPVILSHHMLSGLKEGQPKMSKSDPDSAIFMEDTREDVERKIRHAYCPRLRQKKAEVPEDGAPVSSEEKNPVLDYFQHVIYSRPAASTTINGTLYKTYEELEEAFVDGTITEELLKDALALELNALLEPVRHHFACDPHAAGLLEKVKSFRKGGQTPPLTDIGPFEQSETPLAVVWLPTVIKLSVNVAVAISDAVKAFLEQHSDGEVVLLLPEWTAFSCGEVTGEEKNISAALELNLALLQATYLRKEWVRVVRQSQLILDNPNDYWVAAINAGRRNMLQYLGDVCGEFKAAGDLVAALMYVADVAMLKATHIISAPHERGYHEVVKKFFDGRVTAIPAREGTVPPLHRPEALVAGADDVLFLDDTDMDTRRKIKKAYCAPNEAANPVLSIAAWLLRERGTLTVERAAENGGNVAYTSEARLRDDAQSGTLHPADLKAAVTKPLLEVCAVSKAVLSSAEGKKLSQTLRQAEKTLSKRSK
# [10] = molecular target: T4, Tyrosyl-tRNA synthetase, putative (Trypanosoma cruzi (strain CL Brener)); test: Trypanosoma cruzi tyrosyl tRNA synthetase (TcYRS) SOP; format: functional; settings: 30 µM
# [11] = molecular target: Chromo domain-containing protein 1 (Saccharomyces cerevisiae (strain ATCC 204508 / S288c) (Baker's yeast)) (UniProt P32657); test: ScCHD-1 Enzyme Inhibition Assay; format: functional; settings: 30 µM; further: in the data most compounds retested in dose-response had high values
# Chain of Chromo domain-containing protein 1 (Saccharomyces cerevisiae (strain ATCC 204508 / S288c) (Baker's yeast)) (P32657 whole entry, the tested form may be a part): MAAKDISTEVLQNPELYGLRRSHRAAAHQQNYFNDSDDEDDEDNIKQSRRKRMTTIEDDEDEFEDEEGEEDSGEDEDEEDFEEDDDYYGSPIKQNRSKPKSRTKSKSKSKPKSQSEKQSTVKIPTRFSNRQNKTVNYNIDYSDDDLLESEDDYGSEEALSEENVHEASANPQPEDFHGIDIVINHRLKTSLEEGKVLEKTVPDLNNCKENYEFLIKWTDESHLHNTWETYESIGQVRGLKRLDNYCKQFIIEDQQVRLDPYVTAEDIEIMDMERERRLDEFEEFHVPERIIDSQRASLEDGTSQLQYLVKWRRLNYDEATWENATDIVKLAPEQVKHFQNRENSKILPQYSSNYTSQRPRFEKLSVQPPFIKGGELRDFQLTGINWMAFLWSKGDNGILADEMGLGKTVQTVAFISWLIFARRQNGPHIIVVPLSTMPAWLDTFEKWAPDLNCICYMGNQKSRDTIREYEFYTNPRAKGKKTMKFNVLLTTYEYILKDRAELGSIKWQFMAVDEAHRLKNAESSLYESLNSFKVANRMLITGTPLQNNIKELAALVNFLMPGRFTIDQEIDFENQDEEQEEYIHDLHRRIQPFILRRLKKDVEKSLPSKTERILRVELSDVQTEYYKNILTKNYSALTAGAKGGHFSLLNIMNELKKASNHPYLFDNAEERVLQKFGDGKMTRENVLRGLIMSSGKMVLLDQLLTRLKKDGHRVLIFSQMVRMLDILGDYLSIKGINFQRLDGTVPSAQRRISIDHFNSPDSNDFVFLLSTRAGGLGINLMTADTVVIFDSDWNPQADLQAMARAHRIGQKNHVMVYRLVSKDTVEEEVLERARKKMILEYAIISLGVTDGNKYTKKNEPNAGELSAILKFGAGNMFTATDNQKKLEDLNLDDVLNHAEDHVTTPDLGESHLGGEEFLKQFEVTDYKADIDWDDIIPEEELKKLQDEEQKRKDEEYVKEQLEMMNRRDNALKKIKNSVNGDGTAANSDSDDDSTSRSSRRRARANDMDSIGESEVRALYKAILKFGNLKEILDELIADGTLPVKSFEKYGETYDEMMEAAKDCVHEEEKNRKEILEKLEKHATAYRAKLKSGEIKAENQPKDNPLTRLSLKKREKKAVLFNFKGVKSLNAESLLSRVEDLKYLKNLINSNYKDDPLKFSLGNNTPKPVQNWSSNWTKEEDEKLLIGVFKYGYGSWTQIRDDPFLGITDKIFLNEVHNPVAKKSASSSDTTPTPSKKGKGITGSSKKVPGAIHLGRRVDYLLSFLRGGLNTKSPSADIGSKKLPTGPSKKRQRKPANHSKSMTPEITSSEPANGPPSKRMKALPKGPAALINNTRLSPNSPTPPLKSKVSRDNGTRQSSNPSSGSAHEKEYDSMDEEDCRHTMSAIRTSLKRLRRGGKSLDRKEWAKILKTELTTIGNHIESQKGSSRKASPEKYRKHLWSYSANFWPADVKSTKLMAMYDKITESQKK
SMILES,Percent Effect [1] [%],Percent Effect [2] [%],Percent Effect [3] [%],Percent Effect [4] [%],Percent Effect [5] [%],Percent Effect [6] [%],Percent Effect [7] [%],Percent Effect [8] [%],Percent Effect [9] [%],Percent Effect [10] [%],Percent Effect [11] [%]
Cc1ccc(C(=O)N2C[C@@H]3COC[C@]3(COc3cccnc3)C2)cn1,1.3,18.9,0.636,-16.3,1.07,7.33,13.3,30.2,4.32,7.69,4.76
Cc1cc(N2CCN(C(=O)c3cc(Cl)c[nH]3)CC2)nc(N)n1,0.0114,8.22,-3.11,13.8,5.36,-2.4,15.3,17.5,10.4,13.6,-0.523
Cc1cnc(CN2CCCC(c3cc(C(N)=O)[nH]n3)C2)o1 (stereo unspecified),1.3,24.3,-15.7,-4.2,0.472,-16.8,17.1,-3.25,5.42,18.5,-9.23
Cc1nccn1CCCC(=O)N1CCC(Nc2cccnn2)CC1,-3.42,5.41,-7.19,11.7,4.43,-1.6,3.06,1.39,2.46,16.1,-8.26
O=C(c1ccccn1)N1CCCC(c2nccn2Cc2ccncc2)C1 (stereo unspecified),-1.27,2.74,-0.242,0.902,2.94,0.909,19.7,3.55,10.8,10,-14
Cn1cnnc1S(=O)(=O)C1CCN(S(=O)(=O)c2c(Cl)cccc2Cl)CC1,-1.95,0,5.5,-4.3,-1.76,-2.27,4.97,6.49,0,0,0.0853
O=C1N(c2cccc(Cl)c2)Cc2nc(=O)n(Cc3cccc(F)c3)n21,-2.59,-1.33,3.81,5.37,-4.71,-10.4,6.1,7.11,-1.06,2.56,-8.79
Cc1cc(OCC(=O)NC(C)c2ccc(N3CCOCC3)cc2)no1 (stereo unspecified),-4.84,18.2,-0.141,11.2,5.61,-89.7,8.15,-3.73,3.23,13.6,-6.7
Cc1ccc2c(c1)CN(C(=O)C1CCCCC1)C(CN(C)C)CO2 (stereo unspecified),-4.37,12.2,11.3,-8.18,-4.54,-4.41,12,8.85,3.23,9.09,-13.3
O=C(CCNC(=O)c1ccoc1)NCc1ccccc1F,2.18,13,3.8,-2.98,-2.45,6.53,19.5,24,5.71,18.8,-3.8
Cc1nc(CNC(C)c2ccc(OCC(=O)NC3CC3)cc2)cs1 (stereo unspecified),-1.09,19,-0.957,-2.32,-2.15,-8.82,23.8,3.09,4.17,-48.1,-24.3
Fc1cnc(N2CCCC3(CN(Cc4ccncc4)CCO3)C2)nc1 (stereo unspecified),-2.51,13.3,12.9,-0.573,-2.95,1.63,12.2,8.63,8.51,16.7,-5.31
O=C(NCc1cc[nH]n1)NC1CCCN(c2ncccn2)C1 (stereo unspecified),-1.16,10.5,6.14,-0.458,-4.58,-4.73,16,-3.24,4.25,13,-5.61
CC(=O)N1CCC(C(=O)NCCN2CCC(C)CC2)CC1,-1.98,9.72,11.4,-1.43,-3.6,4.86,18.1,-2.5,4.21,5.13,-3.45
CCn1ncc2c1C(COCC1CC1)CN(C(=O)c1cccs1)C2 (stereo unspecified),1.75,24.7,-1.43,2.69,-0.794,-6.39,13.6,21.1,7.29,13.6,-3.6
COc1c(CNC2CCCc3ccccc32)c(C)nn1C (stereo unspecified),-7.16,21.6,-16.2,24,4.79,2.23,12.4,7.25,2.15,13.6,-5.73
